Experimental findings from PubChem BioAssay (NCI) are described below.

This is part of a sample that, as a whole, favours compounds with a hit. Of some 79,000 tested, about 15% had one in any assay. Values without a mark were called inactive. Activity calls are given as the source filed them. No stated cut-off is given here; in the data, active means growth inhibition above about 70%; inactive means the rest.

Test [1] can be described thus: NCI Yeast Anticancer Drug Screen. Data for the rad50 strain (AID 155).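 Further: 0% = growth of vehicle-only cultures of the same strain.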 The conditions noted are these: S. cerevisiae rad50 strain growth inhibition, active compounds read high. An outline of the steps: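 Relative growth inhibition (compound vs vehicle) was measured in yeast with a defined repair-gene alteration.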
Test [2] in a line: NCI Yeast Anticancer Drug Screen. Data for the mec2-1 strain (AID 157). The conditions noted are these: S. cerevisiae mec2-1 strain, active compounds read high. The essentials: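 Yeast mec2-1 mutant treated with compound. Readout: growth inhibition vs vehicle controls.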
A short description of test [3]: NCI Yeast Anticancer Drug Screen. Data for the sgs1 mgt1 strain (AID 161).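 Further: 0% = growth of cultures given vehicle only.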 The conditions noted are these: S. cerevisiae sgs1 mgt1 strain, active compounds read high. The essentials:
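Mutant yeast exposed to compound; growth scored against vehicle-only wells.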

A short description of test [4]: NCI Yeast Anticancer Drug Screen. Data for the cln2 rad14 strain (AID 165).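 Further: 0% = growth equal to vehicle treated cultures.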 The conditions noted are these: S. cerevisiae cln2 rad14 strain, active compounds read high. The essentials:
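cln2 rad14 yeast strain; compound exposure; growth inhibition read vs vehicle controls.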

A short description of test [5]: NCI Yeast Anticancer Drug Screen. Data for the bub3 strain (AID 167). The conditions noted are these: S. cerevisiae bub3 mutant strain, active compounds read high. An outline of the steps:
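Screening used yeast with an engineered genetic alteration affecting cell cycle control. Compound-exposed cultures were compared with vehicle cultures, and reduced growth was taken as inhibition.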

Test [6] can be described thus: NCI Yeast Anticancer Drug Screen. Data for the mlh1 rad18 strain (AID 175). The conditions noted are these: S. cerevisiae mlh1 rad18 strain growth inhibition, active compounds read high. The essentials:
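Yeast w/ defined DNA-repair lesions; compound exposure; growth vs vehicle controls → % inhibition.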

Setting [7] is: at 5.0 µM (retest, dose inferred, filed as 0.5).
Where [8] appears, read: at 50.0 µM (retest, dose inferred, filed as 5.0).

Take `N#Cc1c2ccccc2nc2ccccc12`: the growth inhibition in test [1] (setting [7]) was 37%; in test [1] (setting [8]), 45%; in test [1] (at 50.0 µM), 85.9% (active); in test [2] (setting [7]) it was 21%; in test [2] (setting [8]), 19%; in test [2] (at 50.0 µM) it was 16.9%. Also, the growth inhibition in test [3] (setting [7]) is -1%; in test [3] (setting [8]), 37%; in test [3] (at 50.0 µM), 30.1%; in test [4] (setting [7]), 2%; in test [4] (setting [8]), 3%; in test [4] (at 50.0 µM), 19.6%. Besides, the growth inhibition was 5% in test [5] (setting [7]); 12% in test [5] (setting [8]); 28.4% in test [5] (at 50.0 µM); 1% in test [6] (setting [7]); 17% in test [6] (setting [8]); 74.2% (active) in test [6] (at 50.0 µM).

For the molecule `CC(C)c1ccc(C(=O)OC2CCCC2)cc1`, the growth inhibition in test [1] (setting [7]) was 8%; in test [1] (setting [8]), 98% (active); in test [1] (at 50.0 µM), 96.5% (active); in test [2] (setting [7]), 9%; in test [2] (setting [8]), 100% (active); in test [2] (at 50.0 µM), 99.2% (active). The growth inhibition in test [3] (setting [7]) was 9%; in test [3] (setting [8]), 99% (active); in test [3] (at 50.0 µM), 54.6%; in test [4] (setting [7]) it was 6%; in test [4] (setting [8]), 99% (active); in test [4] (at 50.0 µM), 94.3% (active). Also, the growth inhibition in test [5] (setting [7]) was 4%; in test [5] (setting [8]) it was 99% (active); in test [5] (at 50.0 µM), 53%; in test [6] (setting [7]), 4%; in test [6] (setting [8]) it was 99% (active); in test [6] (at 50.0 µM), 93.3% (active).

In the case of `Cc1cc(C)c([I+]c2c(C)cc(C)cc2C)c(C)c1`, the growth inhibition in test [1] (setting [7]) is 10%; in test [1] (setting [8]), 95% (active); in test [1] (at 50.0 µM), 57.8%; in test [2] (setting [7]) it was 20%; in test [2] (setting [8]) it was 97% (active); in test [2] (at 50.0 µM), 73.4% (active). Also, the growth inhibition in test [3] (setting [7]) was 9%; in test [3] (setting [8]), 95% (active); in test [3] (at 50.0 µM) it was 60.6%; in test [4] (setting [7]), 16%; in test [4] (setting [8]) it was 97% (active); in test [4] (at 50.0 µM) it was 56.6%. Also, the growth inhibition in test [5] (setting [7]) is 52%; in test [5] (setting [8]) it was 98% (active); in test [5] (at 50.0 µM) it was 60%; in test [6] (setting [7]), 16%; in test [6] (setting [8]) it was 72% (active); in test [6] (at 50.0 µM), 71% (active).

As for `Nc1cccc2cccc([N+](=O)[O-])c12`, the growth inhibition is -142% in test [1] (setting [7]); -39% in test [1] (setting [8]); 10.8% in test [1] (at 50.0 µM); -47% in test [2] (setting [7]); -40% in test [2] (setting [8]); 11.4% in test [2] (at 50.0 µM). The growth inhibition was -52% in test [3] (setting [7]); 1% in test [3] (setting [8]); 16% in test [3] (at 50.0 µM); -63% in test [4] (setting [7]); -10% in test [4] (setting [8]); 62% in test [4] (at 50.0 µM). Also, the growth inhibition in test [5] (setting [7]) was -74%; in test [5] (setting [8]), -86%; in test [5] (at 50.0 µM), -19.9%; in test [6] (setting [7]), -130%; in test [6] (setting [8]), -68%; in test [6] (at 50.0 µM) it was 21.4%.

For the molecule `O=[N+]([O-])c1ccc(N2CCN(Cc3ccccc3)CC2)c2c1no[n+]2[O-]`, the growth inhibition was 50% in test [1] (setting [7]); 97% (active) in test [1] (setting [8]); 90.1% (active) in test [1] (at 50.0 µM); 18% in test [2] (setting [7]); 98% (active) in test [2] (setting [8]); 93.1% (active) in test [2] (at 50.0 µM). The growth inhibition in test [3] (setting [7]) was 34%; in test [3] (setting [8]), 92% (active); in test [3] (at 50.0 µM), 89.5% (active); in test [4] (setting [7]), 4%; in test [4] (setting [8]) it was 22%; in test [4] (at 50.0 µM) it was 72.5% (active). Besides, the growth inhibition in test [5] (setting [7]) is 11%; in test [5] (setting [8]) it was 78% (active); in test [5] (at 50.0 µM), 90% (active); in test [6] (setting [7]), 39%; in test [6] (setting [8]) it was 97% (active); in test [6] (at 50.0 µM) it was 88.3% (active).

Take `CC12CCC(O)CC1=CCC1C2CCC2(C)C3=NN=CC3CC12` (stereo not given): the growth inhibition in test [1] (setting [7]) is 38%; in test [1] (setting [8]), 99% (active); in test [1] (at 50.0 µM) it was 96.6% (active); in test [2] (setting [7]) it was 16%; in test [2] (setting [8]), 100% (active); in test [2] (at 50.0 µM), 99.4% (active). Also, the growth inhibition was 35% in test [3] (setting [7]); 100% (active) in test [3] (setting [8]); 98.5% (active) in test [3] (at 50.0 µM); 7% in test [4] (setting [7]); 100% (active) in test [4] (setting [8]); 99.2% (active) in test [4] (at 50.0 µM). Moreover, the growth inhibition in test [5] (setting [7]) was 31%; in test [5] (setting [8]), 100% (active); in test [5] (at 50.0 µM), 99.3% (active); in test [6] (setting [7]), 50%; in test [6] (setting [8]) it was 100% (active); in test [6] (at 50.0 µM), 99.5% (active).

Take `CCCCC(CCc1ccc([N+](=O)[O-])cc1)(C(C)=O)C(=O)OCC` (stereo not given): the growth inhibition is 1% in test [1] (setting [7]); -41% in test [1] (setting [8]); 59.7% in test [1] (at 50.0 µM); 2% in test [2] (setting [7]); -10% in test [2] (setting [8]); 13.1% in test [2] (at 50.0 µM). Also, the growth inhibition is -2% in test [3] (setting [7]); 24% in test [3] (setting [8]); 47% in test [3] (at 50.0 µM); -4% in test [4] (setting [7]); -14% in test [4] (setting [8]); 4.75% in test [4] (at 50.0 µM). Also, the growth inhibition was 11% in test [5] (setting [7]); 45% in test [5] (setting [8]); 83.2% (active) in test [5] (at 50.0 µM); -10% in test [6] (setting [7]); -50% in test [6] (setting [8]); 62% in test [6] (at 50.0 µM).

In the case of `On1c(-c2ccccc2)nc2ccccc2c1=S`, the growth inhibition is 32% in test [1] (setting [7]); 39% in test [1] (setting [8]); 86.5% (active) in test [1] (at 50.0 µM); 41% in test [2] (setting [7]); 43% in test [2] (setting [8]); 86.7% (active) in test [2] (at 50.0 µM). Moreover, the growth inhibition in test [3] (setting [7]) was 47%; in test [3] (setting [8]) it was 95% (active); in test [3] (at 50.0 µM), 37%; in test [4] (setting [7]), 28%; in test [4] (setting [8]) it was 95% (active); in test [4] (at 50.0 µM) it was 25.4%. The growth inhibition in test [5] (setting [7]) was 50%; in test [5] (setting [8]), 94% (active); in test [5] (at 50.0 µM), 90.2% (active); in test [6] (setting [7]), 39%; in test [6] (setting [8]) it was 43%; in test [6] (at 50.0 µM), 84.5% (active).

Consider `Cc1onc(-c2ccccc2)c1C(=O)N/N=C/c1cc(Cl)cc(Cl)c1O`, for which the growth inhibition in test [1] (setting [7]) is 92% (active); in test [1] (setting [8]) it was 95% (active); in test [1] (at 50.0 µM), 80.6% (active); in test [2] (setting [7]), 96% (active); in test [2] (setting [8]), 96% (active); in test [2] (at 50.0 µM) it was 88.5% (active). Also, the growth inhibition in test [3] (setting [7]) is 93% (active); in test [3] (setting [8]), 98% (active); in test [3] (at 50.0 µM), 90.8% (active); in test [4] (setting [7]) it was 87% (active); in test [4] (setting [8]), 96% (active); in test [4] (at 50.0 µM), 84.5% (active). The growth inhibition in test [5] (setting [7]) was 94% (active); in test [5] (setting [8]) it was 63%; in test [5] (at 50.0 µM) it was 87.8% (active); in test [6] (setting [7]) it was 96% (active); in test [6] (setting [8]), 94% (active); in test [6] (at 50.0 µM) it was 85.2% (active).

As for `Cn1ccc(=Nc2ccc(NC(=O)c3ccc(N=c4ccn(C)c5ccc([N+](=O)[O-])cc45)cc3)cc2)cc1`, the growth inhibition is 86% (active) in test [1] (setting [7]); 98% (active) in test [1] (setting [8]); 79.7% (active) in test [1] (at 50.0 µM); 80% (active) in test [2] (setting [7]); 98% (active) in test [2] (setting [8]); 87.4% (active) in test [2] (at 50.0 µM). Further, the growth inhibition was 92% (active) in test [3] (setting [7]); 98% (active) in test [3] (setting [8]); 87.3% (active) in test [3] (at 50.0 µM); 83% (active) in test [4] (setting [7]); 96% (active) in test [4] (setting [8]); 76.6% (active) in test [4] (at 50.0 µM). The growth inhibition was 93% (active) in test [5] (setting [7]); 99% (active) in test [5] (setting [8]); 87.5% (active) in test [5] (at 50.0 µM); 72% (active) in test [6] (setting [7]); 95% (active) in test [6] (setting [8]); 84.8% (active) in test [6] (at 50.0 µM).
